# Sampled rows, rich in hits. Any-hit rate of the full collection: about 2%.
# aSyn yeast inh: inhibitors of alpha-synuclein toxicity in yeast; 0.14% of 370,000 active; AID 652106; Potency, µM (highest dose often 46.1 µM), for the others: at the top dose growth rescue (activation), usual class: activators; Yeast expressing alpha-synuclein, growth rescue, BacTiter-Glo, 24 h; also: % of control where 0% means no effect; nearly all actives have a fitted effect of over 65% in size
#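 Screening used galactose-induced yeast with toxic alpha-synuclein levels, exposed to compound for 24 hr at 30 deg C. Cell growth, read with BacTiter-Glo luminescence, gave the measured signal.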
# Abeta rescue: A-beta toxicity reversal in yeast; Potency, µM (series often up to 46.1 µM), actives largely listed as activators; AID 1347071; yeast expressing A-beta42, growth rescue, OD600, 48 h; response scale: 0% DMSO, 100% iron-clioquinol control; 0.063% of 410,000 active; also: nearly all actives have a fitted effect of over 55% in size
#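 Yeast A-beta toxicity model in growth medium with pinned compounds, 48 h at 30 C; growth read as absorbance at 600 nm. Normalized to FeCl3/clioquinol equimolar mix (positive) and DMSO (negative).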
# Rango-impB inh: Rango-importin beta binding inhibition | Q14974 | Rango CFP/YFP FRET sensor + importin beta, 45 min | Potency, µM (titrated, usually from 92.2 µM), inactives show at the highest dose inhibition of complex formation | 0.031% of 340,000 active; calls by dose curve;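 also: 0% = DMSO wells and 100% = buffer wells lacking importin beta; nearly all actives have a fitted effect of over 15% in size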
# Target sequence (Q14974 whole entry, looked up): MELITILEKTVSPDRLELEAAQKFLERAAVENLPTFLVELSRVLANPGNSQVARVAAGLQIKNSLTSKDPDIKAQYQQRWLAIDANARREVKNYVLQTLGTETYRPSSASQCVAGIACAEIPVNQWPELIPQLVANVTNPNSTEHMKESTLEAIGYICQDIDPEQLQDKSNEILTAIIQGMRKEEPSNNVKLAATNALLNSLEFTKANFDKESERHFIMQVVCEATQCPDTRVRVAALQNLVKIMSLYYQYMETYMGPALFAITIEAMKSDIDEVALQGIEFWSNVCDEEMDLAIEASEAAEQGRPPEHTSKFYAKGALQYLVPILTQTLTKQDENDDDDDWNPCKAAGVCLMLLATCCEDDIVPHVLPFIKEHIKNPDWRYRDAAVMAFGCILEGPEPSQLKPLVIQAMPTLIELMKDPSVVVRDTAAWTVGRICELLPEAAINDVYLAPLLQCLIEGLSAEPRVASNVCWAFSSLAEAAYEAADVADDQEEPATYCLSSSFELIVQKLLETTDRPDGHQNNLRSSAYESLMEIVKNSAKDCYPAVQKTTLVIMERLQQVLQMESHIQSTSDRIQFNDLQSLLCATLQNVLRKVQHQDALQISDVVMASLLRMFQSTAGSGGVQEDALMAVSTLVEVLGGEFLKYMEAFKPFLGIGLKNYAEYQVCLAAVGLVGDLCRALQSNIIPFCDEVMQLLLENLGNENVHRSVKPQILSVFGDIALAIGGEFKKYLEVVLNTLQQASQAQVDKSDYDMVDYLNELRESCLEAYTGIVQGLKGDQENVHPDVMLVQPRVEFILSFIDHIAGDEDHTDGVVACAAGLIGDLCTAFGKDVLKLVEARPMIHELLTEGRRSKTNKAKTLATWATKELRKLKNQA
#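 FRET biosensor (snurportin 1 IBB flanked by EYFP and cerulean), 50 nM, with compound 5 min, then 0.125 microM importin beta in PBS, 1 mM DTT, 0.02% Tween-20, 0.1% BSA. CFP/YFP ratio read after 45 min at room temperature; pre-read flags interference.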
# Rango release inh: prevents RanGTP from dissociating the Rango-importin beta complex; AID 540253; 0.071% of 340,000 active; Biochemical FRET Rango-importin beta, RanGTP-induced dissociation; Potency, µM (top dose mostly 46.1 µM), for inactives: at the highest dose activity change, negative = inhibition; O95149+P62826; calls by dose curve; also: % of control where 0% means no effect; nearly all actives have a fitted effect of over 45% in size
#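 FRET read at 45 min, room temperature: inhibitors block the CFP/YFP signal rise when RanGTP (0.6 uM Ran, 2 mM GTP, 0.2 uM RCC1) frees Rango (0.1 uM) from importin beta (0.25 uM). Pre-read after 5 min compound exposure flags interference.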
# ASM inhibitor: inhibitors of human secretory acid sphingomyelinase; P17405; placental ASM, HMU-PC fluorogenic substrate, 60 min; Potency, µM (titrated, usually from 57.5 µM), inactives show at the highest dose activity change, negative = inhibition, actives largely listed as inhibitors; 0.006% of 340,000 active; AID 504937
#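 qHTS format. ASM enzyme prepared from human placenta hydrolyses the fluorogenic substrate HMU-PC0 (9 uM final) over 60 min at 37 °C after a 10 min compound preincubation.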
# TDP43 rescue: inhibitors of TDP-43 toxicity in yeast. TDP-43 expressing yeast growth rescue, BacTiter-Glo, 24 h. Potency, µM (doses to about 46.1 µM), without a hit: at the top dose growth rescue (activation), usual class: activators. 1.8% of 410,000 active; also: % of control where 0% means no effect; nearly all actives have a fitted effect of over 50% in size
#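 Cell-based yeast growth screen: TDP-43 expression induced in galactose, inoculum OD600=0.02 after raffinose pregrowth to mid-log. Read-out BacTiter-Glo luminescence at 24 hr, 30 deg C; inhibition of toxicity seen as signal increase.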
# Numbers without * were called inactive; i = inactive; ? = inconclusive; · = no result shown; [ ] = remark or other dose. Unless noted, calls follow the shape of the dose curve; as a rule, active = well fitted curve in the direction sought with a large enough effect; inconclusive = small, poorly fitted or top-dose-only effect, or another doubt; inactive = no such curve, though single readings can be large; an effect the other way counts as inactive or inconclusive. Potency is read from the fitted curve at half-maximal effect.
SMILES,aSyn yeast inh,Abeta rescue,Rango-impB inh,Rango release inh,ASM inhibitor,TDP43 rescue
Cn1c(O)c(N=NC(=O)c2ccccc2O)c2ccccc21,3.9%,i,1.1%,-6.5%,-0.6%,15.8µM*
Cc1nn(C)c(C)c1/C=C/C(=O)c1ccc(Cl)cc1Cl,10.5%,i,3.3%,?,2.0%,25.1µM*
Cc1ccc(NC(=O)CN2C(=O)S/C(=C\c3cc(C)n(C)c3C)C2=O)cc1,0.3%,i,?,?,34.6%,-1.6%
O=C(NCCC1=CCCCC1)c1ccc2c(c1)N(Cc1ccccc1F)C(=O)c1ccccc1S2=O (stereo not given),·,i,·,·,·,-4.0%
O=C(Oc1ccc(F)cc1)c1nc(SCc2ccc(F)cc2)ncc1Cl,·,i,·,·,·,12.8%
O=C1NC(=O)/C(=C/c2cc3c(cc2Br)OCO3)S1,-11.6%,i,-2.5%,12.4%,1.1%,-30.6%
CCCCN(CC)CCNc1ncnc2onc(-c3ccc(Cl)cc3)c12,·,i,·,·,·,12.2%
O=C(c1ccccc1Cl)c1c(O)c2ccccc2oc1=O,-13.8%,i,-0.8%,13.4%,7.7%,-10.7%
Cc1[nH]c(-c2ccc(F)cc2)cc1C(=O)N1CCN(c2ccccc2)CC1,?,i,-3.5%,9.6%,-14.3%,17.8µM*
CCc1ccc(-c2nn(CC(=O)NC3CCCCC3)c3c2cnc2ccc(OC)cc23)cc1,·,i,·,·,·,?
COc1ccc(C2CC(=O)c3cnc4c(-c5ccc(F)cc5)c(C)nn4c3C2)cc1OC (stereo not given),·,i,·,·,·,6.2%
CCN(CC)C(=O)c1cnn(-c2ccc(F)cc2)c1-n1cccc1,-1.7%,i,·,·,·,0.0%
Nc1ccccc1SC(CC(=O)c1ccccc1)c1cccc([N+](=O)[O-])c1 (stereo not given),19.0%,i,·,·,·,25.1µM*
CCN(CC)c1ccc(/C=C(/C#N)c2nc3ccccc3[nH]2)c(OC(C)C)c1,-25.1%,i,?,?,?,12.6µM*
CCc1ccc2nc(N(Cc3cccnc3)C(=O)c3ccc(C#N)cc3)sc2c1,·,i,·,·,·,1.78µM*
CC1Cc2ccccc2N1CC(=O)NC(=O)NC1CCCC1 (stereo not given),8.3%,i,?,-0.4%,-1.0%,?
COc1ccc(C2=CC(=O)CC(c3ccc(F)cc3)C2)cc1 (stereo not given),8.7%,i,1.4%,-4.5%,-3.6%,15.8µM*
CCC1CCCCN1S(=O)(=O)c1ccc(NC(=O)c2nc(SC)ncc2Cl)cc1 (stereo not given),·,i,·,·,·,?
CCCCOc1ccc(C(=O)Oc2cc(C)[nH]c(=O)c2[N+](=O)[O-])cc1,-2.5%,i,2.1%,20.4%,-0.6%,17.8µM*
Cn1ccc2ccc(C3=CC(=O)C[C@H](c4ccc(F)cc4)C3)cc21,11.9%,i,2.7%,-11.0%,-2.4%,15.8µM*
Cc1ccc(-c2nnc(Nc3ccc(Br)cc3)c3ccccc23)cc1S(=O)(=O)N1CCOCC1,10.8%,i,·,·,·,19.5%
Cc1cc(C)cc(NC(=O)C(=O)NCC(c2cccnc2)N2CCN(c3ccccc3)CC2)c1 (stereo not given),·,i,·,·,·,14.9%
CCN1C(=O)C(CC(=O)Nc2ccc(F)cc2)N(Cc2ccco2)C1=S (stereo not given),3.4%,i,4.1%,-9.0%,-2.6%,18.2%
Cc1ccc(CNC(=O)C2CCCN(c3nc4ccccc4n4cccc34)C2)cc1 (stereo not given),·,i,·,·,·,0.5%
CCCCCCSc1nsc(NC(=O)CC(C)C)n1,2.0%,i,-2.9%,-5.0%,-6.9%,-13.5%[0.397 µM]
SMILES,aSyn yeast inh,Abeta rescue,Rango-impB inh,Rango release inh,ASM inhibitor,TDP43 rescue
Cc1ccc(C(=O)OCn2ncc(Cl)c(Cl)c2=O)cc1,-32.6%,i,1.4%,-0.3%,-4.1%,3.16µM*
c1csc(CNc2ncnc3sccc23)c1,-2.3%,i,-4.1%,-9.8%,4.3%,14.1µM*
CCCOc1ccc(CNC(=S)Nc2ccccc2)cc1Cl,-8.3%,11.2µM*,-1.3%,18.8%,-1.5%,?
O=C1c2ccccc2C(=O)C1c1ccc(O)cc1,1.2%,i,?,?,306.0%,-10.9%[0.397 µM]
Cc1nn2c(=O)cc(COC(=O)COc3ccccc3C)nc2s1,·,i,·,·,·,5.0%
S=C(Nc1cccc2ccccc12)NC1CCCCC1,21.1%,12.6µM*,-5.6%,-11.5%,0.5%,3.8%
COc1ccccc1CNC(=O)C1CCC(CNS(=O)(=O)c2ccc3c(c2)CCCC(=O)N3)CC1 (stereo not given),·,i,·,·,·,14.0%
COc1ccc(C(O)c2nc(-c3ccc(F)c(Cl)c3)cs2)cc1 (stereo not given),12.6µM*,?,·,·,·,11.2µM*
COc1cccc(CNC(=O)c2cc3c(s2)-c2c(C)cccc2OC3)c1,·,i,·,·,·,22.3%
CNc1nc(Nc2ccc(C)c(Cl)c2)c2cnn(C)c2n1,1.3%,i,-0.9%,-6.6%,-14.0%,14.1µM*
Cc1ccc(NC(=O)Cn2c(=O)oc3cc(S(=O)(=O)NCc4ccccc4)ccc32)cc1,·,i,·,·,·,14.8%
O=C(NC(=S)NC1CCCC1)c1ccccc1,-2.3%,?,-4.1%,-11.1%,-1.5%,?
O=C1C=C(C#Cc2ccccc2)C[C@@H](c2ccc(F)cc2)C1,1.1%,i,·,·,·,17.8µM*
O=C(Nc1nc(-c2cccs2)c(C(=O)C(F)(F)F)s1)c1ccccc1,-3.3%,i,?,?,-11.3%,16.1%
COc1ccc(NS(=O)(=O)c2ccc(Br)cc2)cn1,1.3%,i,0.4%,-9.8%,-1.0%,?
NC(N)=Nc1ccc(/C=C2\C=Cc3ccccc32)cc1,-14.3%,·,·,·,·,·
O=C(Nc1ccc(Cl)cc1)C1Cc2c(-c3ccccc3)ccnc2O1 (stereo not given),?,i,·,·,·,35.5µM*
CSc1nc(N2CCN(c3ccccc3Cl)CC2)c2ccccc2n1,-9.5%,i,0.8%,-17.7%,-5.9%,12.6µM*
COCCN1C(=O)/C(=C/c2cc3c(cc2Br)OCO3)NC1=S,-5.3%,i,?,?,-1.2%,20µM*
Cc1c(C(=O)NCCSCc2ccc(Cl)cc2Cl)cccc1[N+](=O)[O-],24.7%,i,-0.4%,12.8%,-9.0%,14.1µM*
COc1ccccc1C(=O)COC(=O)c1cc([N+](=O)[O-])ccc1N1CCOCC1,12.1%,i,?,-14.7%,-7.2%,11.2µM*
CC(=O)NC(C)(c1ccccc1)c1nc(-c2csc3ccccc23)cs1 (stereo not given),7.5%,i,·,·,·,35.5µM*
CCOc1ccccc1C(=O)Nc1cccc2ccc(C)nc12,·,i,·,·,·,20µM*
Cc1ccc(-n2c(SCc3ccccc3C)nc3[nH]ncc3c2=O)cc1C,·,i,·,·,·,23.4%
O=c1c2ccccc2nnn1CSc1ccc2ccccc2n1,?,i,-0.8%,2.0%,-10.6%,17.8µM*
O=C1c2ccccc2C(=O)N1CCc1ccccc1,23.6%,i,-0.9%,-19.2%,-0.5%,11.2µM*
